Experimental data published in PubChem BioAssay AID1159580 (chemical genetic matrix, 2015).
Out of some 5,500 compounds screened, about 2,000 (36%) were called active. Not shown: some 18% with an inconclusive outcome. This is one part of the list. Unmarked numbers belong to inactive results. Cut-off read from the data, not from the text of the source: active = normalized growth mostly below about 0.91 (no sharp cut-off); inconclusive = no clear call, values can overlap the other calls; inactive = mostly above about 0.92.

Experiment: chemical genetic growth profiling, strain panel (AID 1159580);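 note: tested at 20 µM; growth read once vehicle control cultures reached saturation at 30 °C; 1 = growth at the plate median or of vehicle wells; lower values mean less growth of the strain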
Conditions: growth OD

## CO[C@H]1CC(O[C@@H]2/C(C)=C/C[C@@H]3C[C@@H](C[C@]4(CC[C@H](C)[C@@H](C5CCCCC5)O4)O3)OC(=O)[C@@H]3C=C(C)/C(=N\O)[C@H]4OC/C(=C\C=C\[C@@H]2C)[C@]43O)O[C@@H](C)C1O (stereo not given in full)
S. cerevisiae deletion strains, locus YJR066W, strain TOR1, active compounds read low
  normalized growth: 0.659 (active)
S. cerevisiae deletion strains, locus YKL009W, strain mrt4, active compounds read low
  normalized growth: 0.975
S. cerevisiae deletion strains, locus YKL068W, active compounds read low
  normalized growth: 1
S. cerevisiae deletion strains, locus YKL085W, strain MDH1 (second series), active compounds read low
  normalized growth: 0.997
S. cerevisiae deletion strains, locus YKL085W, strain MDH1, active compounds read low
  normalized growth: 0.997
S. cerevisiae deletion strains, locus YKL160W, strain elf1, active compounds read low
  normalized growth: 0.993
S. cerevisiae deletion strains, locus YKL190W, strain CNB1, active compounds read low
  normalized growth: 0.982
S. cerevisiae deletion strains, locus YKR001C, strain vps1, active compounds read low
  normalized growth: 0.745 (active)
S. cerevisiae deletion strains, locus YKR026C, strain gcn3, active compounds read low
  normalized growth: 1.02
S. cerevisiae deletion strains, locus YKR091W, strain srl3, active compounds read low
  normalized growth: 1.01
S. cerevisiae deletion strains, locus YLL001W, strain dnm1, active compounds read low
  normalized growth: 0.974
S. cerevisiae deletion strains, locus YLL026W, active compounds read low
  normalized growth: 1.01
S. cerevisiae deletion strains, locus YLL041C, strain sdh2, active compounds read low
  normalized growth: 1.01
S. cerevisiae deletion strains, locus YLR027C, strain aat2, active compounds read low
  normalized growth: 1.01
S. cerevisiae deletion strains, locus YLR039C, strain RIC1, active compounds read low
  normalized growth: 0.492 (active)
S. cerevisiae deletion strains, locus YLR058C, strain SHM2, active compounds read low
  normalized growth: 0.987
S. cerevisiae deletion strains, locus YLR102C, strain apc9, active compounds read low
  normalized growth: 0.997
S. cerevisiae deletion strains, locus YLR113W, strain HOG1, active compounds read low
  normalized growth: 0.284 (active)
S. cerevisiae deletion strains, locus YLR221C, strain rsa3, active compounds read low
  normalized growth: 1.01
S. cerevisiae deletion strains, locus YLR258W, strain gsy2, active compounds read low
  normalized growth: 1
S. cerevisiae deletion strains, locus YLR262C, strain YPT6 (second series), active compounds read low
  normalized growth: 0.312 (active)
S. cerevisiae deletion strains, locus YLR262C, strain YPT6, active compounds read low
  normalized growth: 0.415 (active)
S. cerevisiae deletion strains, locus YLR268W, strain sec22, active compounds read low
  normalized growth: 0.928
S. cerevisiae deletion strains, locus YLR320W, strain mms22, active compounds read low
  normalized growth: 0.96
S. cerevisiae deletion strains, locus YLR330W, strain CHS5, active compounds read low
  normalized growth: 0.978
S. cerevisiae deletion strains, locus YLR342W, strain FKS1 (second series), active compounds read low
  normalized growth: 0.526 (active)
S. cerevisiae deletion strains, locus YLR342W, strain FKS1, active compounds read low
  normalized growth: 0.985
S. cerevisiae deletion strains, locus YLR357W, strain rsc2, active compounds read low
  normalized growth: 0.854
S. cerevisiae deletion strains, locus YLR370C, strain arc18, active compounds read low
  normalized growth: 0.993
S. cerevisiae deletion strains, locus YLR371W, strain rom2, active compounds read low
  normalized growth: 0.995
S. cerevisiae deletion strains, locus YLR384C, strain iki3, active compounds read low
  normalized growth: 1.01
S. cerevisiae deletion strains, locus YLR418C, strain cdc73, active compounds read low
  normalized growth: 0.936
S. cerevisiae deletion strains, locus YML016C, strain PPZ1, active compounds read low
  normalized growth: 0.995
S. cerevisiae deletion strains, locus YML032C, strain rad52, active compounds read low
  normalized growth: 0.987
S. cerevisiae deletion strains, locus YML120C, strain ndi1, active compounds read low
  normalized growth: 0.995
S. cerevisiae deletion strains, locus YML124C, strain tub3, active compounds read low
  normalized growth: 1
S. cerevisiae deletion strains, locus YMR058W, strain fet3, active compounds read low
  normalized growth: 1.02
S. cerevisiae deletion strains, locus YMR078C, strain ctf18, active compounds read low
  normalized growth: 0.986
S. cerevisiae deletion strains, locus YMR125W, strain sto1, active compounds read low
  normalized growth: 1.03
S. cerevisiae deletion strains, locus YMR129W, active compounds read low
  normalized growth: 1.02
S. cerevisiae deletion strains, locus YMR205C, strain PFK2, active compounds read low
  normalized growth: 0.997
S. cerevisiae deletion strains, locus YMR223W, strain ubp8, active compounds read low
  normalized growth: 0.993
S. cerevisiae deletion strains, locus YMR231W, strain pep5, active compounds read low
  normalized growth: 0.998
S. cerevisiae deletion strains, locus YMR263W, strain SAP30, active compounds read low
  normalized growth: 0.977
S. cerevisiae deletion strains, locus YMR307W, strain GAS1, active compounds read low
  normalized growth: 0.911
S. cerevisiae deletion strains, locus YNL067W, strain RPL9B, active compounds read low
  normalized growth: 0.988
S. cerevisiae deletion strains, locus YNL071W, strain lat1, active compounds read low
  normalized growth: 1.02
S. cerevisiae deletion strains, locus YNL183C, strain NPR1, active compounds read low
  normalized growth: 0.512 (active)
S. cerevisiae deletion strains, locus YNL209W, strain ssb2, active compounds read low
  normalized growth: 0.977
S. cerevisiae deletion strains, locus YNL233W, strain BNI4, active compounds read low
  normalized growth: 0.971
S. cerevisiae deletion strains, locus YNL248C, strain rpa49, active compounds read low
  normalized growth: 1.03
S. cerevisiae deletion strains, locus YNL250W, strain rad50, active compounds read low
  normalized growth: 0.967
S. cerevisiae deletion strains, locus YNL271C, strain bni1, active compounds read low
  normalized growth: 0.922
S. cerevisiae deletion strains, locus YNL298W, strain CLA4, active compounds read low
  normalized growth: 0.933
S. cerevisiae deletion strains, locus YNL307C, strain MCK1, active compounds read low
  normalized growth: 0.957
S. cerevisiae deletion strains, locus YNL322C, strain KRE1 (second series), active compounds read low
  normalized growth: 1.02
S. cerevisiae deletion strains, locus YNL322C, strain KRE1, active compounds read low
  normalized growth: 0.99
S. cerevisiae deletion strains, locus YNR049C, strain mso1, active compounds read low
  normalized growth: 0.984
S. cerevisiae deletion strains, locus YNR052C, strain pop2, active compounds read low
  normalized growth: 0.99
S. cerevisiae deletion strains, locus YOL006C, strain TOP1, active compounds read low
  normalized growth: 0.901
S. cerevisiae deletion strains, locus YOL012C, strain htz1
  normalized growth: 0.49
S. cerevisiae deletion strains, locus YOL147C, strain pex11, active compounds read low
  normalized growth: 1.01
S. cerevisiae deletion strains, locus YOR001W, strain rrp6, active compounds read low
  normalized growth: 0.986
S. cerevisiae deletion strains, locus YOR061W, strain CKA2, active compounds read low
  normalized growth: 0.98
S. cerevisiae deletion strains, locus YOR069W, strain VPS5, active compounds read low
  normalized growth: 0.99
S. cerevisiae deletion strains, locus YOR070C, strain gyp1, active compounds read low
  normalized growth: 0.994
S. cerevisiae deletion strains, locus YOR080W, strain dia2, active compounds read low
  normalized growth: 1.02
S. cerevisiae deletion strains, locus YOR083W, strain WHI5, active compounds read low
  normalized growth: 1
S. cerevisiae deletion strains, locus YOR106W, strain vam3, active compounds read low
  normalized growth: 1.05
S. cerevisiae deletion strains, locus YOR136W, strain idh2, active compounds read low
  normalized growth: 0.974
S. cerevisiae deletion strains, locus YOR144C, strain elg1, active compounds read low
  normalized growth: 0.999
S. cerevisiae deletion strains, locus YOR184W, strain ser1, active compounds read low
  normalized growth: 0.991
S. cerevisiae deletion strains, locus YOR231W, strain MKK1, active compounds read low
  normalized growth: 0.962
S. cerevisiae deletion strains, locus YOR265W, strain rbl2, active compounds read low
  normalized growth: 0.995
S. cerevisiae deletion strains, locus YOR270C, strain vph1, active compounds read low
  normalized growth: 0.991
S. cerevisiae deletion strains, locus YOR290C, strain snf2, active compounds read low
  normalized growth: 1.04
S. cerevisiae deletion strains, locus YOR316C, strain cot1, active compounds read low
  normalized growth: 0.99
S. cerevisiae deletion strains, locus YPL051W, strain arl3, active compounds read low
  normalized growth: 0.8 (active)
S. cerevisiae deletion strains, locus YPL055C, strain LGE1, active compounds read low
  normalized growth: 1
S. cerevisiae deletion strains, locus YPL078C, strain atp4, active compounds read low
  normalized growth: 1.03
S. cerevisiae deletion strains, locus YPL106C, strain sse1, active compounds read low
  normalized growth: 0.62 (active)
S. cerevisiae deletion strains, locus YPL240C, strain hsp82, active compounds read low
  normalized growth: 1.01
S. cerevisiae deletion strains, locus YPL241C, strain CIN2, active compounds read low
  normalized growth: 0.979
S. cerevisiae deletion strains, locus YPL256C, strain CLN2, active compounds read low
  normalized growth: 0.629 (active)
S. cerevisiae deletion strains, locus YPR119W, strain clb2, active compounds read low
  normalized growth: 0.995
S. cerevisiae deletion strains, locus YPR141C, strain kar3, active compounds read low
  normalized growth: 0.992
S. cerevisiae deletion strains, locus YPR163C, strain tif3, active compounds read low
  normalized growth: 0.972
S. cerevisiae deletion strains, locus YPR167C, strain met16, active compounds read low
  normalized growth: 0.985
S. cerevisiae deletion strains, strain wtn01, active compounds read low
  normalized growth: 0.996
S. cerevisiae strains, strain wild type, active compounds read low
  normalized growth: 0.985
